From PubChem BioAssay (EPA / NIEHS) come the findings set out here.

Activity calls are given as the source filed them. The calls were made as follows: active = hit-call score of the fitted dose curve at least 0.9, where 1 is the maximum; inactive = score below 0.9.

Details in all cases: mRNA level, 48 h; actives raise or lower the signal
Read-out in experiment [1]: Cytochrome P450 (CYP2B6), CYP2B6 (gene 1555)
Put plainly: LTEA_HepaRG_CYP2B6: Life Technologies and Expression Analysis (LTEA) Assay for Cytochrome P450 (CYP2B6) using HepaRG (AID 2283481). The method in brief:
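Human HepaRG, 48 h dosing, 0.5% DMSO vehicle, top dose 100 uM. CYP2B6 transcript by qRT-PCR, housekeeping-normalized, bidirectional curve fit.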

Read-out in experiment [2]: CYP2C8 (gene 1558)
Put plainly: LTEA_HepaRG_CYP2C8: Life Technologies and Expression Analysis (LTEA) Assay for CYP2C8 using HepaRG (AID 2283483). The method in brief:
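HepaRG (human liver line), 48 h chemical exposure, 8-pt half-log series from 100 uM, 0.5% DMSO vehicle. Readout: CYP2C8 transcript by qRT-PCR, housekeeping-normalized. Bidirectional fit vs DMSO baseline.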

Read-out in experiment [3]: CYP2C9 (gene 1559)
The experiment is described as follows: LTEA_HepaRG_CYP2C9: Life Technologies and Expression Analysis (LTEA) Assay for CYP2C9 using HepaRG (AID 2283484). The method in brief:
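HepaRG, 48 h dosing, 8-pt half-log series, top 100 uM, 0.5% DMSO vehicle. Read-out: CYP2C9 transcript by TaqMan qRT-PCR, housekeeping-normalized (ACTB/GAPDH/POLR2A). Gain or loss fitted vs DMSO baseline.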

Read-out in experiment [4]: CYP2E1 (gene 1571)
The experiment is described as follows: LTEA_HepaRG_CYP2E1: Life Technologies and Expression Analysis (LTEA) Assay for CYP2E1 using HepaRG (AID 2283485). The method in brief: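 Readout is qRT-PCR of CYP2E1 mRNA, normalized to three housekeeping genes and fitted bidirectionally against 0.5% DMSO. HepaRG cells were dosed 48 h at eight concentrations, highest 100 uM with half-log dilutions.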

Read-out in experiment [5]: CYP4A11 (gene 1579)
The experiment is described as follows: LTEA_HepaRG_CYP4A11: Life Technologies and Expression Analysis (LTEA) Assay for CYP4A11 using HepaRG (AID 2283486). The method in brief: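 Human hepatic HepaRG cultures receive duplicate 48 h exposures across a concentration-response series topping at 100 uM. Expression changes in CYP4A11 are measured by qRT-PCR relative to DMSO controls.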

Read-out in experiment [6]: Cytochrome P450 3A4 (Homo sapiens) (UniProt P08684)
The experiment is described as follows: LTEA_HepaRG_CYP3A4: Life Technologies and Expression Analysis (LTEA) Assay for CYP3A4 using HepaRG (AID 2283487). An outline of the steps: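 HepaRG, 48 h exposure, 8-pt CRC from 100 uM (half-log), 0.5% DMSO, duplicates; serum-free induction medium. Readout: CYP3A4 mRNA, qRT-PCR, ACTB/GAPDH/POLR2A normalization. Bidirectional fit vs DMSO.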

Read-out in experiment [7]: DNA damage-inducible transcript 3 (DDIT3), DDIT3 (gene 1649)
The experiment is described as follows: LTEA_HepaRG_DDIT3: Life Technologies and Expression Analysis (LTEA) Assay for DNA damage-inducible transcript 3 (DDIT3) using HepaRG (AID 2283488). An outline of the steps:
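Cells are human HepaRG liver cells treated for 48 h with eight half-log concentrations up to 100 uM in 0.5% DMSO. Transcript levels come from qRT-PCR normalized to three housekeeping genes, with activity fitted in both directions relative to vehicle.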

Read-out in experiment [8]: Pro-epidermal growth factor (Homo sapiens) (UniProt P01133)
The experiment is described as follows: LTEA_HepaRG_EGF: Life Technologies and Expression Analysis (LTEA) Assay for Epidermal growth factor (EGF) using HepaRG (AID 2283489). The method in brief: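 Concentration-response mRNA assay: HepaRG cells dosed 48 h (max 100 uM, 0.5% DMSO), EGF measured by qRT-PCR and normalized to ACTB/GAPDH/POLR2A.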

Read-out in experiment [9]: Early growth response protein 1 (EGR1) transcription factor, EGR1 (gene 1958)
Put plainly: LTEA_HepaRG_EGR1: Life Technologies and Expression Analysis (LTEA) Assay for Early growth response protein 1 (EGR1) transcription factor using HepaRG (AID 2283490). An outline of the steps:
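HepaRG, 48 h exposure, 8-pt half-log series from 100 uM, 0.5% DMSO vehicle; EGR1 transcript by TaqMan qRT-PCR (Fluidigm array), housekeeping-normalized; bidirectional fit relative to DMSO baseline.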

Read-out in experiment [10]: Cytochrome P450 3A7 (Homo sapiens) (UniProt P24462)
Put plainly: LTEA_HepaRG_CYP3A7: Life Technologies and Expression Analysis (LTEA) Assay for CYP3A7 using HepaRG (AID 2283492). The method in brief: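 qRT-PCR of CYP3A7 in HepaRG lysates after 48 h treatment; concentration-response (8 points, max 100 uM) analysed bidirectionally relative to 0.5% DMSO controls.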

Read-out in experiment [11]: CYP3A5 (gene 1577)
Put plainly: LTEA_HepaRG_CYP3A5: Life Technologies and Expression Analysis (LTEA) Assay for CYP3A5 using HepaRG (AID 2283493). The method in brief: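 Human HepaRG hepatic cells receive 48 h chemical treatment at eight concentrations (half-log steps from 100 uM) in 0.5% DMSO. Expression of CYP3A5 is quantified by Fluidigm qRT-PCR and normalized to three reference genes.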

Read-out in experiment [12]: Fatty Acid-Binding Protein 1 (FABP1), FABP1 (gene 2168)
The experiment is described as follows: LTEA_HepaRG_FABP1: Life Technologies and Expression Analysis (LTEA) Assay for Fatty Acid-Binding Protein 1 (FABP1) using HepaRG (AID 2283494). The method in brief: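 qRT-PCR readout of FABP1 transcript (normalized to three housekeeping genes) after 48 h chemical exposure of HepaRG cells; eight concentrations, half-log steps, max 100 uM, 0.5% DMSO vehicle; gain or loss fitted relative to DMSO baseline.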

Read-out in experiment [13]: Cytochrome P450 4A22 (Homo sapiens) (UniProt Q5TCH4)
The experiment is described as follows: LTEA_HepaRG_CYP4A22: Life Technologies and Expression Analysis (LTEA) Assay for Cytochrome P450 4A22 (CYP4A22) using HepaRG (AID 2283495). The method in brief: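 Concentration-response (8 points, max 100 uM, 0.5% DMSO) in human HepaRG liver cells after 48 h exposure. CYP4A22 mRNA by TaqMan qRT-PCR with housekeeping-gene normalization.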

Read-out in experiment [14]: Cytochrome P450 7A1 (Homo sapiens) (UniProt P22680)
The experiment is described as follows: LTEA_HepaRG_CYP7A1: Life Technologies and Expression Analysis (LTEA) Assay for Cytochrome P450 7A1 (CYP7A1) using HepaRG (AID 2283496). The method in brief:
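HepaRG, 48 h exposure, 8-pt half-log series from 100 uM, 0.5% DMSO vehicle, duplicates. Readout: TaqMan qRT-PCR mRNA vs three housekeeping genes; bidirectional curve fit against DMSO baseline.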

Read-out in experiment [15]: Glutamate-cysteine ligase catalytic (GCLC), GCLC (gene 2729)
Put plainly: LTEA_HepaRG_GCLC: Life Technologies and Expression Analysis (LTEA) Assay for Glutamate-cysteine ligase catalytic (GCLC) using HepaRG (AID 2283498). An outline of the steps:
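HepaRG, 48 h exposure, 8-pt half-log series from 100 uM, 0.5% DMSO vehicle; TaqMan qRT-PCR for GCLC mRNA, housekeeping-normalized; bidirectional curve fit vs DMSO baseline.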

Read-out in experiment [16]: growth arrest and DNA damage 45 (GADD45G), GADD45G (gene 10912)
The experiment is described as follows: LTEA_HepaRG_GADD45G: Life Technologies and Expression Analysis (LTEA) Assay for growth arrest and DNA damage 45 (GADD45G) using HepaRG (AID 2283499). The method in brief:
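Concentration-response in HepaRG: 48 h dosing, 0.5% DMSO, highest level 100 uM. GADD45G expression by qRT-PCR, normalised to endogenous controls; bidirectional fit to DMSO.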

Read-out in experiment [17]: Glutamate-cysteine ligase regulatory (GCLM), GCLM (gene 2730)
Put plainly: LTEA_HepaRG_GCLM: Life Technologies and Expression Analysis (LTEA) Assay for Glutamate-cysteine ligase regulatory (GCLM) using HepaRG (AID 2283500). The method in brief: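 Endpoint is GCLM transcript level by qRT-PCR, normalized to three housekeeping genes, after 48 h chemical exposure of human HepaRG cells (0.5% DMSO vehicle, top 100 uM, half-log dilutions). Fitting was bidirectional relative to DMSO.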

Sequence of Cytochrome P450 3A7 (Homo sapiens) (P24462 whole entry, looked up): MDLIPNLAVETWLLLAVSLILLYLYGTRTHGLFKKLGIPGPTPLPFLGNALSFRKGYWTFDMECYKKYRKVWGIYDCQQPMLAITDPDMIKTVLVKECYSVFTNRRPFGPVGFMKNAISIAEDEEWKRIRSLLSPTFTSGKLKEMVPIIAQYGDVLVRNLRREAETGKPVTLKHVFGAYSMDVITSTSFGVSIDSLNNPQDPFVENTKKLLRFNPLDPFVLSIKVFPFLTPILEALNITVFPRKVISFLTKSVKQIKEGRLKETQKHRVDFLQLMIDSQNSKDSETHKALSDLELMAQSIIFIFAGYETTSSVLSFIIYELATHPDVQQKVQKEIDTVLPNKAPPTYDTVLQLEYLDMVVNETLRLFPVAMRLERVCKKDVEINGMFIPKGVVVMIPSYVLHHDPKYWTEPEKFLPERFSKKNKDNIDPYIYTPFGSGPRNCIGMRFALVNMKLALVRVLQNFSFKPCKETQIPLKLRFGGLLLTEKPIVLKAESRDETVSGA
Sequence of Cytochrome P450 3A4 (Homo sapiens) (P08684 whole entry, looked up): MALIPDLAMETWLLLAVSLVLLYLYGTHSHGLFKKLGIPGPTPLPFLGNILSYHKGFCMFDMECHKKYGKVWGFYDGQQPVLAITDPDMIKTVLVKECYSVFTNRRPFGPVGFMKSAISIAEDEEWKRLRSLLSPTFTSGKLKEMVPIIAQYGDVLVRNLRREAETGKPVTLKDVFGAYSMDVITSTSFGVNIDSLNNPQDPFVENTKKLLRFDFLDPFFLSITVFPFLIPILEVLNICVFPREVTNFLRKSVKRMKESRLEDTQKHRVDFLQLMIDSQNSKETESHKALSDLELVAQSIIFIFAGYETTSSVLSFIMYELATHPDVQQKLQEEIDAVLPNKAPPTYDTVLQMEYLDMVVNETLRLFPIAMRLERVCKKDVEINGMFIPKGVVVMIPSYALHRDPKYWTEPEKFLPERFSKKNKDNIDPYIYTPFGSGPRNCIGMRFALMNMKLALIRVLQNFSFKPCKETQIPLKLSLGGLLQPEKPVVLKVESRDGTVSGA

For orientation: AC50 means the concentration at which the activity in the assay is half-maximal. As to `CON(C)C(=O)Nc1ccc(Cl)c(Cl)c1`, the concentration at half-maximal activity (AC50) in experiment [1] was 24 µM (active); in [4], 77.6 µM (active); in [5], 86.6 µM (active); in [6], 78.6 µM (active); in experiment [12], 37.6 µM (active); in [13], 84.4 µM (active). Further, the half-maximal activity concentration (AC50) in experiment [14] was 16.8 µM (active); in [15], 80 µM (active); in experiment [17], 73.2 µM (active). Moreover, the compound was classed as inactive in [2], in experiment [3], in experiment [7], in [8], in experiment [9] and in experiment [10]. Also, the compound was called inactive in experiment [11] and in experiment [16].

With `CCCC1COC(Cn2cncn2)(c2ccc(Cl)cc2Cl)O1` (configuration not stated), the AC50 in experiment [1] is 30.9 µM (active); in [2] it was 36.4 µM (active); in [3] it was 34.8 µM (active); in experiment [4], 13.5 µM (active); in experiment [5], 34.7 µM (active); in [7], 30.7 µM (active). For the same compound, the half-maximal activity concentration (AC50) in experiment [10] was 29.5 µM (active); in experiment [12], 36.3 µM (active); in experiment [13], 31.7 µM (active); in [14], 60.9 µM (active); in [16], 35.6 µM (active); in [17], 50 µM (active). The compound was called inactive in experiment [8], in experiment [9], in experiment [11] and in experiment [15].

As to `COP(=S)(OC)Oc1nc(Cl)c(Cl)cc1Cl`, the call in experiment [1], in [2], in experiment [3], in [4], in [5] and in [6] was inactive. The compound was called inactive in experiment [7], in [8], in experiment [9], in experiment [10], in experiment [11] and in [12]. Besides, the compound was classed as inactive in experiment [13], in experiment [14], in [15], in experiment [16] and in experiment [17].

For `COC(=O)c1ccccc1C(=O)OC`, the call in experiment [1], in experiment [2], in [3], in [4], in experiment [5] and in [6] was inactive. Further, the outcome in experiment [7], in experiment [8], in experiment [9], in experiment [10], in experiment [11] and in experiment [12] was inactive. Further, the compound was called inactive in experiment [13], in [14], in experiment [15], in [16] and in experiment [17].
